The panel holds about 83,000 compounds, 20% with a hit somewhere; the sample as a whole holds those more often.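 Negative percent growth values reflect cell death: -40 means 40% of the cells present at the start died, and -100 means all died.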 Values without a mark were called inactive. Activity calls are given as the source filed them. How the source made its calls: active means growth percent below 10; inactive means the rest.
Columns and labels:
Assay in all cases: NCI-60 one-dose screen, 48 h (100 = growth as untreated, 0 = no growth, -100 = all killed)
Settings in all cases: 10 µM unless noted
SR leukemia = test system: SR leukemia
RPMI-8226 leukemia = test system: RPMI-8226 leukemia
OVCAR-8 ovarian = test system: OVCAR-8 ovarian
OVCAR-5 ovarian = test system: OVCAR-5 ovarian
OVCAR-4 ovarian = test system: OVCAR-4 ovarian
SK-OV-3 ovarian = test system: SK-OV-3 ovarian
IGROV1 ovarian = test system: IGROV1 ovarian
HS 578T breast = test system: HS 578T breast
NCI/ADR-RES ovarian = test system: NCI/ADR-RES ovarian
OVCAR-3 ovarian = test system: OVCAR-3 ovarian

Row | SMILES | growth (SR leukemia) | growth (RPMI-8226 leukemia) | growth (OVCAR-8 ovarian) | growth (OVCAR-5 ovarian) | growth (OVCAR-4 ovarian) | growth (SK-OV-3 ovarian) | growth (IGROV1 ovarian) | growth (HS 578T breast) | growth (NCI/ADR-RES ovarian) | growth (OVCAR-3 ovarian)
1 | Fc1cc(F)cc(NNC(=S)c2ccccc2)c1 | 23.2% | 15.6% | 41% | 91.8% | 49.1% | 28.1% | 57.2% | 61.3% | 55.2% | 
2 | Cc1ccccc1N1CCN(C2=C(Cl)C(=O)c3ncccc3C2=O)CC1 | -24.1% (active) | 11.5% | 70% | 98.4% | 59% | 95.8% | 77.3% | 57.4% | 73.7% | 
3 | Cc1cc(C)cc(NC2=C(Cl)C(=O)c3nc(C)ccc3C2=O)c1 | 41% | -15.1% (active) | 73.1% | 92.7% | -5.74% (active) | 107% |  | 11.1% | 65.6% | -0.41% (active)
4 | Brc1cccc(-c2cc(-c3cnc4c(c3)OCCO4)n[nH]2)c1 | 13.4% | 26.2% | 46.4% | 72.3% | 82.5% | 77.1% | 45% | 76.1% | 10.9% | 
5 | COc1cc(C(=O)c2cc(C(C)=O)c3cccc(C)n23)cc(OC)c1OC | 17% | 51.2% | 50.8% | 65.8% | 74.1% | 46.6% | 43.9% | 44.2% | 22.1% | 
6 | Cn1cc(-c2nn3cc(-c4ccncc4)nc3s2)c2cc(F)ccc21 | 1.87% (active) | 55.3% | 58.6% | 100% | 72.8% | 92.7% | 64.9% | 86.7% | 78.7% | 
7 | Clc1cccc(/C=N/Nc2nc(N/N=C/c3cccc(Cl)c3)nc(N3CCOCC3)n2)c1 | 7.7% (active) | 38.8% | 49.5% | 95.5% | 66.4% | 130% |  | 67.5% | 61.8% | 56.3%
8 | Fc1cccc(Cl)c1/C=N/Nc1nc(N/N=C/c2c(F)cccc2Cl)nc(N2CCCCC2)n1 | 16.1% | 3.27% (active) | 25.8% | 27.8% | 21% | 39.1% | 17.7% | 33.3% | 15.2% | 
9 | Cc1nc(N)sc1-c1csc(Nc2ccc(C(F)(F)F)cc2)n1 | 18.9% | 26.6% | 49.4% | 32.2% | 42.7% | 65.5% |  | 32.4% | 27.3% | 20.8%
10 | O=[N+]([O-])c1ccc(NC(=S)NNC(=S)Nc2ccc(F)cc2)cc1 | 91% | 85.6% | 91.7% | 89.9% | 95.7% | 116% | 83.5% | 102% | 84.2% | 
11 | CN1CCN(c2ccc(C(=O)/C=C/c3cc(F)cc(C(F)(F)F)c3)cc2)CC1 | 17.5% | 11.2% | 65.2% | 115% | 71.8% | 109% |  | 100% | 59% | 
12 | Oc1ccc(-c2nc3ccc(/C(=N\N=C\c4ccc(Cl)cc4)c4ccccc4)cc3[nH]2)cc1 | 62.1% | 33.9% | 82.9% | 97.1% | 58.1% |  | 89.9% | 98.3% | 93% | 
13 | O=S(=O)(NCCCNc1nccc(-c2[nH]c(-c3ccccc3)nc2-c2ccc(F)c(O)c2)n1)c1cccc(F)c1 | 36.7% | 45% | 82% | 147% | 108% |  | 105% | 101% | 103% | 123%
14 | CC1=C(SCC(=O)OCCCCCC(C)C)C(=O)c2ccccc2C1=O | 83.7% | 61% | 92.1% | 113% | 70.1% |  | 79.8% | 91.8% | 100% | 74%
15 | CC1CCN(CC(=O)Nn2c(COc3ccccc3)nc3ccccc3c2=O)CC1 | 30.5% | 76.8% | 98.5% | 101% | 94.9% |  | 73.1% | 86.1% | 71.6% | 94.8%
16 | Cc1csc(/N=C(N)/N=C(\N)c2cccs2)n1 | 99% | 101% | 101% | 115% | 105% | 92.3% |  | 107% | 108% | 
17 | N#Cc1nc(-c2ccccc2)oc1N1CCC(C2(C(F)(F)F)N=N2)CC1 | 85.1% | 97.2% | 97.6% | 109% | 96.4% | 96.2% |  | 96.7% |  | 
18 | COC(=O)c1cccc(NC2=CC(=O)C(C)=C(C)C2=O)c1 | 45.5% | 80.8% | 87.9% | 109% | 24.3% |  | 89.5% | 116% | 87.2% | 8.14% (active)
19 | CS(=O)(=O)c1nccc(-c2c(-c3cccc(OCc4ccc(Cl)c(C(F)(F)F)c4)c3)nc3sccn23)n1 | 9.33% (active) | -16.8% (active) | 99.3% | 101% | 71.9% | 104% |  | 41.1% |  | 
20 | C#Cc1nc(/C=C/C(=O)NO)cs1 | -42.9% (active) | -6.82% (active) | 21% | 42.3% | -24.9% (active) |  | -71.5% (active) | 56% | -6.26% (active) | 
21 | CCOc1cccc(/C(N)=N/C(N)=N/c2nc3ccccc3s2)c1 | 6.28% (active) | 77.3% | 68.8% | 98.8% | 95.1% |  | 56% | 96.3% | 49.7% | 104%
22 | COc1cc2cc(Oc3ccc(NC(=O)Nc4ccc(F)c(C(F)(F)F)c4)cc3)c(C)nc2cc1OCCN(C)C | 1.94% (active) | 80.2% | 102% | 137% | 112% |  | 101% | 108% | 41.2% | 
23 | CN1CCN(Cc2ccc(NC(=O)c3cncc(C#Cc4cnc(N)nc4)c3)cc2C(F)(F)F)CC1 | 16.3% | 22.7% | 33.1% | 29.6% | 45.1% |  | 14.6% | -12.5% (active) | 60.1% | 
24 | Cc1[nH]c(C(=O)Nc2ccc(S(=O)(=O)N3CCCCC3)cc2OCCOCCOCCOCCOCCOCCOCCOCCOCCOc2cc(S(=O)(=O)N3CCCCC3)ccc2NC(=O)c2[nH]c(C)c3c2CCCCC3=O)c2c1C(=O)CCCC2 | 10.9% | 10.6% | 13.6% | 48.6% | 12.5% |  | 6.25% (active) | -17% (active) | 85.3% | 
25 | CCN(CC)CCOc1ccc(C(=C(C)Cc2ccc(OC)cc2)c2ccc(OCCN(CC)CC)cc2)cc1 | -26.6% (active) | -25% (active) | 74.5% | 77.4% | 89.1% | 93.5% |  | 72.9% | 85.4% | 31.2%
26 | CNC(=O)c1cc(N2CCc3cc(NC(=O)Nc4ccc(N5CCOCC5)c(C(F)(F)F)c4)ccc32)ccn1 | 14.4% | 16% | 23.5% | 57.4% | 41.4% | 80% |  | -0.517% (active) | 16.8% | 
27 | CC/C(=C(/c1ccc(Cl)cc1)c1ccc(OCCN)cc1)c1ccccc1 | 0.24% (active) | 89.8% | 100% | 119% | 99.3% |  | 96.8% | 90.3% | 99.9% | 
28 | CCOC(=O)c1cccc(NC2=C(Cl)C(=O)C(C)=C(C)C2=O)c1 | 27.7% | 26.8% | 98.8% | 105% | -4.17% (active) |  | 32.2% | 95.9% | 102% | 99.8%
29 | N#CC1=C2NCCCNc3oc(nc3C#N)Cc3ccccc3CC(=N1)O2 | 36.6% | 19.9% | 97.4% | 102% | 94.5% | 102% |  | 92.4% | 97.8% | 
30 | COc1ccc(-c2nc(C#N)c(N3CCC(S(=O)(=O)N4CCOCC4)CC3)o2)cc1 | 83.8% | 101% | 106% | 97.1% | 97.8% | 107% |  | 102% | 97.2% | 

Reference: PubChem BioAssay (NCI)
